The supplement of paper PMC11624193, “Coupling cellular drug-target engagement to downstream pharmacology with CeTEAM” (Nature Communications, 2024)
Counter-ions that a name gives are not always drawn.

These molecules were tested against PARP1 L713F-nLuc biosensor (HCT116) (UniProt P09874) (assay: PARP1 L713F-nLuc/akaLuc ratio relative to DMSO control (biosensor stabilization) (fold change); higher = more PARP1 biosensor stabilization (target engagement / stabilizer), active = hit call of the paper). Details: stock concentration (mM; final µM = stock mM x 1): 10; 24 h;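 active = log2 fold change beyond 2 SD from the library mean after excluding viability outliers; inactive = within 2 SD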.
Chain of PARP1 L713F-nLuc biosensor (HCT116) (P09874 whole entry L713F, looked up): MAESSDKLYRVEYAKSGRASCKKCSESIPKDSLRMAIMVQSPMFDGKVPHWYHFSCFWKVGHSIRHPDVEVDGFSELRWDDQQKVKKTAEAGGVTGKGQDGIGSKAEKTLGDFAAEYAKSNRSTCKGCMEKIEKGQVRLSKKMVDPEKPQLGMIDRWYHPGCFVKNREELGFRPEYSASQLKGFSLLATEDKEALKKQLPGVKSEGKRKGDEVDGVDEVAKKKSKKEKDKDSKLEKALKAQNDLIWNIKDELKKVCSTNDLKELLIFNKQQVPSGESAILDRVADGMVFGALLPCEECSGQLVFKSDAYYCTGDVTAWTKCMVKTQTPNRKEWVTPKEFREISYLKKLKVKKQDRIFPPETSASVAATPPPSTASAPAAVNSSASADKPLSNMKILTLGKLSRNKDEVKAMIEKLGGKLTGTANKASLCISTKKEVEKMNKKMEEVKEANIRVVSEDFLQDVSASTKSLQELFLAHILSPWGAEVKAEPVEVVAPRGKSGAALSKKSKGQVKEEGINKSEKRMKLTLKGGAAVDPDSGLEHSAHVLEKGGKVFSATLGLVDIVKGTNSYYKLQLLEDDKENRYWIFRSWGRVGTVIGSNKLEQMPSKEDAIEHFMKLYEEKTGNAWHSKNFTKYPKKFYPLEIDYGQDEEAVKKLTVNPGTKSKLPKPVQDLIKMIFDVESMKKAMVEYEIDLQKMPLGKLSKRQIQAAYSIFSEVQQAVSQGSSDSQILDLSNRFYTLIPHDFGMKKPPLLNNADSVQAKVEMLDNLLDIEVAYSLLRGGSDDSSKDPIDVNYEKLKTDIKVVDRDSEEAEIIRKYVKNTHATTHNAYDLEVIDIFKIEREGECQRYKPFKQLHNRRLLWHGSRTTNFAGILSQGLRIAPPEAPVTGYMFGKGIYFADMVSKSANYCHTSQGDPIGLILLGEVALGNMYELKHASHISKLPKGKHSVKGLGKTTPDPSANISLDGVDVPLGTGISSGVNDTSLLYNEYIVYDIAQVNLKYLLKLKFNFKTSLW

Row | SMILES | PARP1 L713F-nLuc/akaLuc ratio
1 | NC(=O)NO [Hydroxyurea] | 0.953 (inactive)
2 | Nc1cccc(Nc2ncc(-c3ccc(Cl)cc3)o2)c1 | 0.952 (inactive)
3 | O=C(NCCCNC(=O)Nc1cccc(C2=NCCN2)c1)Nc1cccc(C2=NCCN2)c1 [p32 Inhibitor M36] | 1.09 (inactive)
4 | CC1(C)C=Cc2cc(CCn3c4ccccc4c4ccccc43)cc(C=O)c2O1 | 1.78 (inactive)
5 | C[C@H](Nc1cc(-c2cnn(C)c2)cc(Nc2cnccn2)n1)c1ccc(F)cc1 [Ilginatinib] | 0.485 (inactive)
6 | COc1cc(OC)cc(N(CCNC(C)C)c2ccc3ncc(-c4cnn(C)c4)nc3c2)c1 | 1.09 (inactive)
7 | O=c1[nH]c(N2CCC3(CC2)CN(CCO)c2cc(F)cc(F)c23)nc2c1CCCC2 | 0.755 (inactive)
8 | O=c1cc(-c2ccc(O[C@@H]3O[C@H](CO)[C@@H](O)[C@H](O)[C@H]3O)cc2)oc2cc(O)c([C@@H]3O[C@H](CO)[C@@H](O)[C@H](O)[C@H]3O[C@@H]3OC[C@H](O)[C@H](O)[C@H]3O)c(O)c12 [Vaccarin] | 0.723 (inactive)
9 | CCCCCCCCCCCCC/C=C/[C@@H](O)[C@H](CO)NC(=O)CCCCCCC [C8-Ceramide] | 0.658 (inactive)
10 | Cc1cc(Nc2cc(CN3CCOCC3)c3nc(C)c(Cc4ccc(Cl)cc4F)n3n2)n[nH]1 | 1.18 (inactive)
11 | CCCCCC1CC1CC1CC1CCCCCCCC(=O)O (configuration not stated) | 1.14 (inactive)
12 | Cc1ncccc1-c1cnc(NCc2c(F)ccc3c2CCO3)n2cnnc12 | 1.39 (inactive)
13 | O=C(CCCCCCC(=O)NO)NO [Suberoyl bis-hydroxamic acid] | 0.788 (inactive)
14 | Nc1nc(OCc2ccc(CNC(=O)C(F)(F)F)cc2)c2[nH]cnc2n1 [PIN1 inhibitor API-1] | 1.38 (inactive)
15 | CC1(C)Oc2cc(N3CCN(C(=O)OCc4ccccc4)CC3)c([N+](=O)[O-])cc2-c2c1cnn2-c1ccc(C(=O)O)cc1 [Lin28-let-7a antagonist 1] | 0.959 (inactive)
16 | COc1cc2ncnc(Nc3ccc(F)c(Cl)c3)c2cc1OCCCN1CCOCC1 [Gefitinib (ZD1839)] | 1.04 (inactive)
17 | NNc1nncc2ccccc12 [Hydralazine (hydrochloride)] | 0.617 (inactive)
18 | O=C(O)c1ccc(O)c2ncccc12 | 0.734 (inactive)
19 | Cc1cc(F)c(C(=O)Nc2cccc(-c3nncn3C(C)C)n2)cc1-n1cnc(C2CC2)c1 [Selonsertib (GS-4997)] | 0.908 (inactive)
20 | COc1cc2ncnc(Nc3ccc(O)c(Br)c3)c2cc1OC | 0.973 (inactive)
21 | N#CC[C@H](C1CCCC1)n1cc(-c2ncnc3[nH]ccc23)cn1 [Ruxolitinib] | 0.544 (inactive)
22 | CCN(CC)CCCC[C@H](NC(=O)[C@H](CC(C)C)NC(=O)[C@H](C)NC(=O)[C@H](Cc1ccccc1)NC(=O)c1ccc(C(C)(C)C)cc1)C(=O)N[C@@H](CO)C(=O)OC | 1.47 (inactive)
23 | CC#CC(=O)N1CCC[C@H]1c1nc(-c2ccc(C(=O)Nc3ccccn3)cc2)c2c(N)nccn12 [Acalabrutinib (ACP-196)] | 1.28 (inactive)
24 | CS(=O)(=O)c1ccc(-c2cnc(N)c(C(=O)Nc3ccccc3)n2)cc1 | 1.46 (inactive)
25 | CCCc1cc(C)[nH]c(=O)c1CNC(=O)c1cc(-c2ccc(N3CCN(C)CC3)nc2)nc2c1cnn2C(C)C | 1.04 (inactive)
26 | Cc1cccc(CC(=O)N2CCc3c2ccc(-c2cn(C)c4ncnc(N)c24)c3F)n1 | 1.05 (inactive)
27 | N#CCC1(n2cc(-c3ncnc4[nH]ccc34)cn2)CN(C2CCN(C(=O)c3ccnc(C(F)(F)F)c3F)CC2)C1 [Itacitinib] | 0.6 (inactive)
